Experimental data as given in publication PMC5540273 (PLoS ONE, 2017).

Experiments:
Conditions in all cases: concentration: 1 μM, replicates: in singlicate; n = 1
TSSK1B = tested on: TSSK1B
TSSK3 = tested on: TSSK3
TTK = tested on: TTK
TXK = tested on: TXK
[1] = tested on: TYK2(JH1domain-catalytic)
[2] = tested on: TYK2(JH2domain-pseudokinase)
TYRO3 = tested on: TYRO3
ULK1 = tested on: ULK1
ULK2 = tested on: ULK2
ULK3 = tested on: ULK3
VEGFR2 = tested on: T1, VEGFR2
T1 construct: gene KDR

VPS34 = tested on: T2, VPS34
T2 construct: gene PIK3C3

VRK2 = tested on: VRK2
WEE1 = tested on: WEE1
WEE2 = tested on: WEE2
WNK1 = tested on: WNK1
WNK2 = tested on: WNK2
WNK3 = tested on: WNK3
WNK4 = tested on: WNK4
YANK1 = tested on: T3, YANK1
T3 construct: gene STK32A
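Note: KINOMEscan kinase panel screen.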

Compound | %Inh (TSSK1B) [%] | %Inh (TSSK3) [%] | %Inh (TTK) [%] | %Inh (TXK) [%] | %Inh [1] [%] | %Inh [2] [%] | %Inh (TYRO3) [%] | %Inh (ULK1) [%] | %Inh (ULK2) [%] | %Inh (ULK3) [%] | %Inh (VEGFR2) [%] | %Inh (VPS34) [%] | %Inh (VRK2) [%] | %Inh (WEE1) [%] | %Inh (WEE2) [%] | %Inh (WNK1) [%] | %Inh (WNK2) [%] | %Inh (WNK3) [%] | %Inh (WNK4) [%] | %Inh (YANK1) [%]
CS(=O)(=O)Cc1ccc(Nc2nccc(-c3c(-c4cccc(NC(=O)C5CCCCC5)c4)nn4ncccc34)n2)cc1 [GSK350559] | 14 | 8 | 0 | 17 | 0 | 12 | 18 | 5 | 20 | 18 | 29 | 0 | 49 | 0 | 0 | 0 | 14 | 0 | 44 | 26
Cn1cncc1C(=O)NC1CCN(c2ccnc(Nc3ccc(F)cc3)n2)C1 (stereo not shown) [GSK1379717] | 6 | 0 | 0 | 100 | 13 | 20 | 0 | 6 | 0 | 17 | 17 | 0 | 0 | 7 | 0 | 12 | 0 | 22 | 0 | 3
NS(=O)(=O)c1cccc(N/C=C2\C(=O)Nc3ccc(S(=O)(=O)Cc4c(Cl)cccc4Cl)cc32)c1 [GSK398099] | 21 | 14 | 0 | 6 | 30 | 27 | 0 | 13 | 4 | 19 | 0 | 0 | 0 | 10 | 20 | 20 | 8 | 0 | 0 | 1
CC(=O)c1cccc(NC(=O)NC2CCN(c3ccnc(Nc4ccc(F)cc4)n3)C2)c1 (stereo not shown) [GSK1379710] | 39 | 32 | 23 | 16 | 26 | 22 | 0 | 2 | 4 | 10 | 8 | 10 | 19 | 19 | 10 | 10 | 0 | 49 | 22 | 12
Cc1ccc(-c2nc(Nc3ccncc3)c3ccccc3n2)s1 [GSK189015] | 15 | 17 | 40 | 53 | 24 | 76 | 12 | 12 | 5 | 7 | 0 | 0 | 0 | 8 | 4 | 0 | 3 | 0 | 0 | 15
Cl.Cl.Cl.N#Cc1ccc(CCNc2nccc(-c3cccc(CN4CCNCC4)c3)n2)cc1 [GSK2137462] | 0 | 5 | 14 | 2 | 0 | 0 | 23 | 11 | 12 | 2 | 0 | 7 | 0 | 90.8 | 0 | 0 | 0 | 0 | 95.5 | 12
COc1ccc(-c2coc3ccc(-c4nnc(C)o4)cc23)cc1 | 0 | 0 | 0 | 0 | 0 | 0 | 0 | 0 | 0 | 0 | 0 | 0 | 0 | 0 | 4 | 0 | 32 | 0 | 0 | 0
O=c1cc(N2CCOCC2)nc2n(Cc3ccccc3F)ccn12 [GSK2297428] | 0 | 13 | 0 | 0 | 0 | 0 | 0 | 0 | 0 | 0 | 0 | 94 | 0 | 0 | 0 | 0 | 0 | 19 | 0 | 0
